# Sm TGR inh: blocks Schistosoma mansoni thioredoxin glutathione reductase | purified TGR, DTNB reduction, TNB absorbance 405 nm | Potency, µM (titrated, usually from 114 µM), without a hit: at the top dose activity change, negative = inhibition, usual class: inhibitors | hit rate 3% among 360,000; also: % is scaled to controls: 0 for no effect and ±100 for the full control effect; nearly all actives have a fitted effect of over 60% in size
#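 First, TGR (20 nM dispensed) and NADPH were mixed with compound. Second, a 15 min room-temperature incubation followed. Third, further NADPH and then DTNB were added to start the reaction. Finally, TNB absorbance was monitored kinetically.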
# SARS PLP yeast: SARS-CoV PLP inhibition in yeast | S. cerevisiae expressing SARS-CoV PLpro, growth rescue | Potency, µM (series often up to 32.9 µM), inactives show at the highest dose activity, positive = growth rescue, most hits filed as activators | hit rate 0.19% among 330,000; calls by dose curve; also: 0% is about no effect; nearly all actives have a fitted effect of over 55% in size
# Pf growth 96h: inhibits malaria parasite growth, 96 h. P. falciparum luciferase reporter growth, 96 h. Potency, µM (highest dose often 28.7 µM), for inactives: at the highest dose activity change, negative = inhibition, actives largely listed as inhibitors. hit rate 6.9% among 320,000. AID 504834; also: % is scaled to controls: 0 for no effect and ±100 for the full control effect
#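 Two-generation exposure (96 h) targets delayed-death phenotype. Reporter parasites carrying integrated firefly luciferase, in red cells at 2% hematocrit and 0.05% parasitemia final, kept at 37 C, 5% CO2; luminescence loss indicates inhibition.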
# AmpC detergent: blocks E. coli AmpC beta-lactamase in detergent assay | hit rate 0.041% among 370,000 | AmpC hydrolysis of nitrocefin, absorbance 480 nm, 0.01% Triton | P00811 | Potency, µM (highest dose often 114 µM), inactives show top-dose activity change, negative = inhibition, hits mostly inhibitors | AID 485294;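 also: 0% = no-compound wells and -100% = no-enzyme wells; nearly all actives have a fitted effect of over 25% in size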
# Target sequence (P00811 whole entry, looked up): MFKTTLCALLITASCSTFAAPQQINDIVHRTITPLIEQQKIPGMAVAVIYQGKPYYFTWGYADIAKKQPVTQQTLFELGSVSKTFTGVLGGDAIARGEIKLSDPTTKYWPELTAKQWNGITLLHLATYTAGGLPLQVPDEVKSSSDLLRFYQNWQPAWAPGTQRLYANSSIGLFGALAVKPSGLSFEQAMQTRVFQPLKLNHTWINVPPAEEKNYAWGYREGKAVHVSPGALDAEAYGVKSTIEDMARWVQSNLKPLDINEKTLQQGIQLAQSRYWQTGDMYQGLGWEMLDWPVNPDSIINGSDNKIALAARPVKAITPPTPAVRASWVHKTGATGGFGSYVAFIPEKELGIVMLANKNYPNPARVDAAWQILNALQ
#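 20 mM phosphate pH 7.0 + 0.01% (detergent screen) or 0.0001% Triton X-100; 5.3 nM AmpC reagent; cpd preinc 15 min RT; nitrocefin (800 uM stock) to start; A480 q20 s × 4 min; Activity was normalised to no-enzyme and no-compound control wells.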
# AmpC inh no detg: blocks E. coli AmpC beta-lactamase in detergent-free assay; P00811; AmpC nitrocefin hydrolysis, absorbance 480 nm, 0.0001% Triton; Potency, µM (titrated, usually from 57.1 µM), inactives show top-dose activity change, negative = inhibition, most hits filed as inhibitors; hit rate 0.52% among 330,000;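 also: plate controls were no compound for no effect and no enzyme for full effect; nearly all actives have a fitted effect of over 20% in size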
#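 AmpC (5.3 nM in the dispensed reagent) in 20 mM phosphate pH 7.0 with 0.01% (detergent screen) or 0.0001% Triton X-100 was preincubated with compounds for 15 min at room temperature. Nitrocefin was then added from an 800 uM solution, and hydrolysis was followed at 480 nm.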
# Pf growth 48h: P. falciparum growth inhibition at 48 hours (one generation). P. falciparum luciferase growth in erythrocytes, 48 h. AID 504832. hit rate 5.9% among 310,000. Potency, µM (highest dose often 28.7 µM), for inactives: at the top dose activity change, negative = inhibition, hits mostly inhibitors; also: % is scaled to controls: 0 for no effect and ±100 for the full control effect
#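 Here the parasites carry a stable luciferase gene and grow inside erythrocytes in Albumax-based RPMI medium with compound for one erythrocytic cycle. Activity is scored as loss of luminescent signal.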
# Numbers without * were called inactive; ? = inconclusive; nt = no result shown. A selection: hits, their analogues and other compounds. The true share with any hit is near 12%. Unless noted, calls follow the shape of the dose curve; as a rule, active = well fitted curve in the direction sought with a large enough effect; inconclusive = small, poorly fitted or top-dose-only effect, or another doubt; inactive = no such curve, though single readings can be large; an effect the other way counts as inactive or inconclusive. Potency is read from the fitted curve at half-maximal effect.
SMILES,Sm TGR inh,SARS PLP yeast,Pf growth 96h,AmpC detergent,AmpC inh no detg,Pf growth 48h
Cc1ccc(N(Cc2ccccc2)C(=O)c2cc(S(=O)(=O)N3CCOCC3)ccc2N2CCCC2)cc1,4%,3%,?,-1%,44%,2.6µM*
CC1(C)CC(=O)C(CC2CCCCC2=O)C(=O)C1 (centres undefined),3%,0%,58%,-1%,-5%,48%
N=c1n(Cc2ccccc2)c2ccccc2n1CC(O)COc1ccccc1 (centres undefined),13%,22µM*,9.3µM*,-6%,2%,15µM*
N#CC1=C(N)C(C#N)(C#N)C(c2cccnc2)C2COCC=C12 (centres undefined),?,4%,nt,-8%,-27%,-5%
CCOc1ccccc1N1CCN(c2ncnc3scc(-c4ccc(OC)cc4)c23)CC1,12%,5%,?,3%,-22%,5.9µM*
O=C(CSc1nc2c(c(=O)n1-c1ccc(F)cc1)SCC2)NCc1ccco1,40µM*,3%,-8%,4%,-19%,?
Cc1c(OCC(=O)N2C[C@H]3C[C@@H](C2)c2cccc(=O)n2C3)ccc2c3c(c(=O)oc12)CCCC3,-16%,1%,?,?,96%,-28%
COc1ccccc1CNC(=O)c1cc2cccc3c2n1CC(C)S3 (centres undefined),-1%,nt,nt,-9%,nt,nt
CC1CCN(S(=O)(=O)c2cc(C(=O)Nc3ccc(Br)cc3F)n(C)c2)CC1,-7%,nt,nt,?,nt,nt
Cc1cc(C)n(-c2nc3ccccc3c(=O)n2OCc2ccc(F)cc2)n1,-9%,-5%,8.3µM*,32µM*,45%,?
CC1CCN(CCOc2ccccc2-c2ccccc2)CC1,-1%,8%,?,?,-10%,1%
CC(C)C(NS(=O)(=O)c1ccc2c(c1)oc(=O)n2C)C(=O)NCCc1ccccc1 (centres undefined),2%,nt,nt,-14%,nt,nt
CCOC(=O)C1=C(CN2CCN(c3cccc(OC)c3)CC2)NC(=O)NC1c1ccc(OC)cc1 (centres undefined),-3%,nt,nt,13%,nt,nt
CNC(=S)N/N=C(\C)c1ccc(N2CCOCC2)cc1,-4%,16%,10µM*,-9%,-16%,-4%
CCn1cc(C(=O)NCCc2ccc(C)cc2)c(=O)c2cc(S(=O)(=O)N3CCc4ccccc4C3)ccc21,2%,nt,nt,2%,nt,nt
C/C1=C2N=C(/C=C3N=C(/C(C)=C4\[N-]C(C)(C5N=C1C(C)(CCC(=O)NCC(C)OP(=O)([O-])O[C@H]1C(O)C(n6cnc7cc(C)c(C)cc76)O[C@@H]1CO)C5CC(N)=O)C(C)(CC(N)=O)C4CCC(N)=O)C(C)(CC(N)=O)C\3CCC(N)=O)C(C)(C)C/2CCC(N)=O.[CH2-]C1OC(n2cnc3c(N)ncnc32)C(O)C1O.[Co] (some centres undefined),nt,nt,6.7µM*,nt,nt,8.5µM*
COc1ccc(C(C(O)C(=O)c2c[nH]c3ccccc23)N2CCN(c3ccc(OC)cc3)CC2)cc1 (centres undefined),-3%,-2%,nt,-1%,-7%,13µM*
CCCn1nc(C(=O)NNC(=O)c2ccc(C)c(C)c2)c2ccccc2c1=O,nt,-5%,nt,nt,32%,nt
NC(=O)C1CCN(C2CC(=O)N(Cc3ccc(N4CCCC4=O)cc3)C2=O)CC1 (centres undefined),35µM*,0%,nt,-7%,-17%,5%
CS(=O)(=O)N(CC(=O)NCCSCc1ccccc1)c1ccccc1Br,-26%,-3%,7.4µM*,1%,17%,8%
CC(C)Cn1cnc2c1c(=O)n(CC(=O)O)c(=O)n2Cc1ccccc1,7%,3%,?,-2%,-9%,?
O=C1C2C3CCC(C3)C2C(=O)N1Cc1ccco1 (centres undefined),-2%,12%,89%,5%,-11%,13%
O=C(Nc1cccc(F)c1)c1cccnc1,-17%,-4%,7.4µM*,?,-7%,-1%
COc1ccc(OC)c(N(CC(=O)N2CCC(C)CC2)S(=O)(=O)c2ccc(OC)c(OC)c2)c1,5%,-2%,2.6µM*,-11%,119%,?
CCOC(=O)C(NC(=O)c1ccc(F)cc1)(Nc1sc2c(c1C(N)=O)CCC2)C(F)(F)F (centres undefined),?,-5%,?,3%,-54%,?
O=C(O)CSCC(=O)NCc1c(Cl)cccc1Oc1ccccc1,-2%,0%,21%,4%,-10%,6%
COc1ccccc1C(=O)Nc1nc2ccccc2[nH]1,1%,-16%,-61%,?,-25%,-72%
